# Results: PubChem BioAssay AID1159580 (chemical genetic matrix, 2015)
# Among all 5,500 compounds or so, about 2,000 (36%) were called active. Another 18% or so got no clear call; they are omitted. The list shows a part of the results. Unmarked numbers belong to inactive results. No stated cut-off is given here; in the data, active means normalized growth mostly below about 0.91 (no sharp cut-off); inconclusive means no clear call, values can overlap the other calls; inactive means mostly above about 0.92.
# Experiment: chemical genetic growth profiling, strain panel (AID 1159580);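 further: tested at 20 µM; growth read once vehicle control cultures reached saturation at 30 °C; 1 = growth at the plate median or of vehicle wells; lower values mean less growth of the strain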
# Conditions: growth OD
# [1] = S. cerevisiae deletion strains, locus YDR150W, strain NUM1, active compounds read low
# [2] = S. cerevisiae deletion strains, locus YGR078C, strain PAC10, active compounds read low
# [3] = S. cerevisiae deletion strains, locus YNL128W, strain TEP1, active compounds read low
# [4] = S. cerevisiae deletion strains, locus YNL322C, strain KRE1, active compounds read low
# [5] = S. cerevisiae deletion strains, locus YPL055C, strain LGE1, active compounds read low
# [6] = S. cerevisiae deletion strains, locus YPL241C, strain CIN2, active compounds read low
smiles,measurement,setting,value
CCCCCCCCCCCCCC(=O)O[C@@H]1[C@@H](C)[C@@]2(O)[C@@H](C=C(CO)C[C@@]3(O)C(=O)C(C)=C[C@@H]23)C2C(C)(C)[C@@]21OC(C)=O (some centres undefined),normalized growth,"S. cerevisiae deletion strains, locus YAL040C, strain CLN3, active compounds read low",0.977
same,normalized growth,"S. cerevisiae deletion strains, locus YCL061C, strain MRC1 (second series), active compounds read low",0.992
same,normalized growth,[1],0.999
same,normalized growth,"S. cerevisiae deletion strains, locus YDR363W, strain ESC2, active compounds read low",0.999
same,normalized growth,"S. cerevisiae deletion strains, locus YER002W, strain NOP16, active compounds read low",0.985
same,normalized growth,[2],0.972
same,normalized growth,[3],1.01
same,normalized growth,"S. cerevisiae deletion strains, locus YNL175C, strain NOP13, active compounds read low",1.01
same,normalized growth,"S. cerevisiae deletion strains, locus YNL197C, strain WHI3, active compounds read low",1.02
same,normalized growth,"S. cerevisiae deletion strains, locus YNL224C, strain SQS1, active compounds read low",1.01
same,normalized growth,[4],1
same,normalized growth,"S. cerevisiae deletion strains, locus YOR083W, strain WHI5 (second series), active compounds read low",1.01
same,normalized growth,[5],1.06
same,normalized growth,[6],0.997
Clc1cccc(NC2=NCCS2)c1Cl,normalized growth,"S. cerevisiae deletion strains, locus YAL013W, strain DEP1, active compounds read low",0.995
same,normalized growth,"S. cerevisiae deletion strains, locus YBR229C, strain ROT2, active compounds read low",1
same,normalized growth,"S. cerevisiae deletion strains, locus YDL101C, strain DUN1, active compounds read low",1.03
same,normalized growth,[1],0.984
same,normalized growth,"S. cerevisiae deletion strains, locus YEL061C, strain CIN8, active compounds read low",0.974
same,normalized growth,[2],1
same,normalized growth,"S. cerevisiae deletion strains, locus YHR030C, strain SLT2, active compounds read low",0.698
same,normalized growth,"S. cerevisiae deletion strains, locus YHR087W, strain rtc3, active compounds read low",1.02
same,normalized growth,"S. cerevisiae deletion strains, locus YJL187C, strain SWE1, active compounds read low",1
same,normalized growth,"S. cerevisiae deletion strains, locus YJR043C, strain POL32, active compounds read low",1.01
same,normalized growth,"S. cerevisiae deletion strains, locus YJR075W, strain HOC1, active compounds read low",1.02
same,normalized growth,"S. cerevisiae deletion strains, locus YKL190W, strain CNB1, active compounds read low",0.996
same,normalized growth,"S. cerevisiae deletion strains, locus YLR039C, strain RIC1, active compounds read low",0.721 (active)
same,normalized growth,"S. cerevisiae deletion strains, locus YLR058C, strain SHM2 (second series), active compounds read low",1
same,normalized growth,"S. cerevisiae deletion strains, locus YLR085C, strain ARP6, active compounds read low",0.931
same,normalized growth,"S. cerevisiae deletion strains, locus YLR262C, strain YPT6, active compounds read low",0.817
same,normalized growth,"S. cerevisiae deletion strains, locus YML094W, strain GIM5, active compounds read low",1.03
same,normalized growth,"S. cerevisiae deletion strains, locus YMR219W, strain ESC1, active compounds read low",1.01
same,normalized growth,"S. cerevisiae deletion strains, locus YMR263W, strain SAP30, active compounds read low",0.969
same,normalized growth,"S. cerevisiae deletion strains, locus YMR307W, strain GAS1, active compounds read low",0.776
same,normalized growth,[3],1.02
same,normalized growth,"S. cerevisiae deletion strains, locus YNL153C, strain GIM3, active compounds read low",1
same,normalized growth,"S. cerevisiae deletion strains, locus YNL298W, strain CLA4 (second series), active compounds read low",0.946
same,normalized growth,[4],0.994
same,normalized growth,"S. cerevisiae deletion strains, locus YNR030W, strain Alg12, active compounds read low",0.971
same,normalized growth,"S. cerevisiae deletion strains, locus YOL006C, strain TOP1, active compounds read low",0.722 (active)
same,normalized growth,[5],0.953
same,normalized growth,[6],1.05
same,normalized growth,"S. cerevisiae deletion strains, locus YPR135W, strain CTF4, active compounds read low",0.928
same,normalized growth,"S. cerevisiae strains, strain wild type, active compounds read low",0.983
